The values below come from PubChem BioAssay (NCI).

Compounds without any hit were thinned out: in the full panel of roughly 79,000, 15% have a hit. Unmarked numbers belong to inactive results. The source made the active and inactive calls. Rule as the data show it: active = growth inhibition above about 70%; inactive = the rest.

Assay [1] can be described thus: NCI Yeast Anticancer Drug Screen. Data for the rad50 strain (AID 155).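 Also: 0% = growth of vehicle-only cultures of the same strain.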 The conditions noted are these: S. cerevisiae rad50 strain growth inhibition, hits give high values. The procedure, abridged: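 DNA repair mutant yeast, compound exposure, growth read-out; inhibition is taken relative to vehicle.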
Assay [2] in a line: NCI Yeast Anticancer Drug Screen. Data for the mec2-1 strain (AID 157). To be noted: S. cerevisiae mec2-1 strain, hits give high values. The procedure, abridged:
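mec2-1 yeast strain, carrying an alteration in DNA damage repair or cell cycle control, was exposed to compounds; growth inhibition was measured relative to vehicle-treated controls.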

Assay [3] can be described thus: NCI Yeast Anticancer Drug Screen. Data for the sgs1 mgt1 strain (AID 161).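 Also: 0% = growth of cultures given vehicle only.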 The conditions noted are these: S. cerevisiae sgs1 mgt1 strain, hits give high values. An outline of the steps: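 Yeast cells carrying a defined DNA-repair defect were exposed to test compounds. Growth inhibition was measured relative to vehicle-treated controls.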
Assay [4] in a line: NCI Yeast Anticancer Drug Screen. Data for the cln2 rad14 strain (AID 165).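 Also: 0% = growth equal to vehicle treated cultures.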 The conditions noted are these: S. cerevisiae cln2 rad14 strain, hits give high values. An outline of the steps:
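Yeast carrying cln2 and rad14 alterations (cell cycle control and DNA damage repair) were exposed to compounds. Growth inhibition was measured against vehicle-treated controls.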

A short description of assay [5]: NCI Yeast Anticancer Drug Screen. Data for the bub3 strain (AID 167). To be noted: S. cerevisiae bub3 mutant strain, hits give high values. The procedure, abridged:
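In this screen, a yeast mutant lacking normal mitotic checkpoint function is challenged with compound. Relative growth versus vehicle gives the inhibition value.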

Assay [6] in a line: NCI Yeast Anticancer Drug Screen. Data for the mlh1 rad18 strain (AID 175). The conditions noted are these: S. cerevisiae mlh1 rad18 strain growth inhibition, hits give high values. An outline of the steps:
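Growth inhibition of the yeast strain was measured after compound exposure and expressed relative to vehicle-treated controls. The strain carries defined defects in DNA damage repair.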

Setting [7] is: at 5.0 µM (retest, dose inferred, filed as 0.5).
The mark [8] stands for this setting: at 50.0 µM (retest, dose inferred, filed as 5.0).

In the case of `CN(C(=O)c1cccs1)C(=S)N1CCN(c2ccccc2)CC1`, the growth inhibition in assay [1] (setting [7]) is -26%; in assay [1] (setting [8]), 66%; in assay [1] (at 50.0 µM) it was 79.8% (active); in assay [2] (setting [7]), 6%; in assay [2] (setting [8]), 68%; in assay [2] (at 50.0 µM) it was 67%. Further, the growth inhibition is -2% in assay [3] (setting [7]); 70% (active) in assay [3] (setting [8]); 84.8% (active) in assay [3] (at 50.0 µM); -8% in assay [4] (setting [7]); 56% in assay [4] (setting [8]); 49.9% in assay [4] (at 50.0 µM). For the same molecule, the growth inhibition was -14% in assay [5] (setting [7]); 83% (active) in assay [5] (setting [8]); 61.3% in assay [5] (at 50.0 µM); -18% in assay [6] (setting [7]); 90% (active) in assay [6] (setting [8]); 67.2% in assay [6] (at 50.0 µM).

As for `CCC(C)SSc1ccccc1C(=O)Nc1ccc(Cl)cc1` (stereo not given), the growth inhibition is 3% in assay [1] (setting [7]); 52% in assay [1] (setting [8]); 79.5% (active) in assay [1] (at 50.0 µM); 14% in assay [2] (setting [7]); 93% (active) in assay [2] (setting [8]); 93.9% (active) in assay [2] (at 50.0 µM). Further, the growth inhibition in assay [3] (setting [7]) was -12%; in assay [3] (setting [8]), 83% (active); in assay [3] (at 50.0 µM) it was 91.7% (active); in assay [4] (setting [7]), -5%; in assay [4] (setting [8]), 85% (active); in assay [4] (at 50.0 µM), 74.1% (active). The growth inhibition is -2% in assay [5] (setting [7]); 93% (active) in assay [5] (setting [8]); 91.3% (active) in assay [5] (at 50.0 µM); 7% in assay [6] (setting [7]); 91% (active) in assay [6] (setting [8]); 87.7% (active) in assay [6] (at 50.0 µM).

In the case of `Fc1cccc(C2SCc3nc4ccccc4n32)c1F` (stereo not given), the growth inhibition in assay [1] (setting [7]) is -4%; in assay [1] (setting [8]), 2%; in assay [1] (at 50.0 µM), 63.3%; in assay [2] (setting [7]) it was -5%; in assay [2] (setting [8]), 23%; in assay [2] (at 50.0 µM) it was 54.8%. Also, the growth inhibition in assay [3] (setting [7]) is -3%; in assay [3] (setting [8]) it was 28%; in assay [3] (at 50.0 µM), 76.2% (active); in assay [4] (setting [7]) it was -12%; in assay [4] (setting [8]), -7%; in assay [4] (at 50.0 µM) it was 40.2%. Moreover, the growth inhibition in assay [5] (setting [7]) was -5%; in assay [5] (setting [8]) it was 14%; in assay [5] (at 50.0 µM) it was 73.3% (active); in assay [6] (setting [7]), -8%; in assay [6] (setting [8]), 7%; in assay [6] (at 50.0 µM), 92% (active).

Take `Nc1ccc2c(c1)C(=O)c1ccccc1-2`: the growth inhibition in assay [1] (setting [7]) was 9%; in assay [1] (setting [8]) it was 57%; in assay [1] (at 50.0 µM) it was 68.2%; in assay [2] (setting [7]), 3%; in assay [2] (setting [8]) it was 15%; in assay [2] (at 50.0 µM), 26.1%. For the same molecule, the growth inhibition in assay [3] (setting [7]) is 0%; in assay [3] (setting [8]), 6%; in assay [3] (at 50.0 µM) it was 21.4%; in assay [4] (setting [7]), 1%; in assay [4] (setting [8]) it was 7%; in assay [4] (at 50.0 µM), 11.6%. Besides, the growth inhibition was 2% in assay [5] (setting [7]); 9% in assay [5] (setting [8]); -6.55% in assay [5] (at 50.0 µM); 2% in assay [6] (setting [7]); 25% in assay [6] (setting [8]); 14.2% in assay [6] (at 50.0 µM).

For the molecule `CNC(=S)/N=c1/sc([N+](=O)[O-])c(C)n1C`, the growth inhibition in assay [1] (setting [7]) was -26%; in assay [1] (setting [8]), -4%; in assay [1] (at 50.0 µM) it was 65.5%; in assay [2] (setting [7]), -6%; in assay [2] (setting [8]), 0%; in assay [2] (at 50.0 µM), 12.5%. Moreover, the growth inhibition in assay [3] (setting [7]) was -7%; in assay [3] (setting [8]), 7%; in assay [3] (at 50.0 µM), 67.7%; in assay [4] (setting [7]), -33%; in assay [4] (setting [8]) it was -14%; in assay [4] (at 50.0 µM) it was -1.95%. Besides, the growth inhibition in assay [5] (setting [7]) was -4%; in assay [5] (setting [8]), 5%; in assay [5] (at 50.0 µM), 44.9%; in assay [6] (setting [7]) it was -20%; in assay [6] (setting [8]), -12%; in assay [6] (at 50.0 µM), 54.8%.

For the molecule `CN(C)C(=S)SC1(CN2CCOCC2)COc2c(Cl)cc(Cl)cc2C1=O` (stereo not given), the growth inhibition was 1% in assay [1] (setting [7]); 97% (active) in assay [1] (setting [8]); 90.4% (active) in assay [1] (at 50.0 µM); 3% in assay [2] (setting [7]); 96% (active) in assay [2] (setting [8]); 76.2% (active) in assay [2] (at 50.0 µM). For the same molecule, the growth inhibition in assay [3] (setting [7]) is 3%; in assay [3] (setting [8]), 97% (active); in assay [3] (at 50.0 µM) it was 95.3% (active); in assay [4] (setting [7]), 6%; in assay [4] (setting [8]), 96% (active); in assay [4] (at 50.0 µM), 75% (active). The growth inhibition in assay [5] (setting [7]) is 5%; in assay [5] (setting [8]), 96% (active); in assay [5] (at 50.0 µM), 79.3% (active); in assay [6] (setting [7]) it was 1%; in assay [6] (setting [8]), 97% (active); in assay [6] (at 50.0 µM), 89.5% (active).

`Cc1ccc(Nc2nc3c(s2)C(=O)c2ccccc2C3=O)c(C)c1`: the growth inhibition was 28% in assay [1] (setting [7]); 99% (active) in assay [1] (setting [8]); 98.7% (active) in assay [1] (at 50.0 µM); 33% in assay [2] (setting [7]); 99% (active) in assay [2] (setting [8]); 99.5% (active) in assay [2] (at 50.0 µM). In addition, the growth inhibition was 18% in assay [3] (setting [7]); 99% (active) in assay [3] (setting [8]); 99.2% (active) in assay [3] (at 50.0 µM); 7% in assay [4] (setting [7]); 98% (active) in assay [4] (setting [8]); 98.9% (active) in assay [4] (at 50.0 µM). Besides, the growth inhibition in assay [5] (setting [7]) is 50%; in assay [5] (setting [8]) it was 99% (active); in assay [5] (at 50.0 µM), 99.5% (active); in assay [6] (setting [7]) it was 30%; in assay [6] (setting [8]), 98% (active); in assay [6] (at 50.0 µM), 97.8% (active).

Turning to `Cn1c(=S)c2[nH]c(=S)[nH]c2n(C)c1=O`, the growth inhibition was 85% (active) in assay [1] (setting [7]); 91% (active) in assay [1] (setting [8]); 97.2% (active) in assay [1] (at 50.0 µM); 91% (active) in assay [2] (setting [7]); 92% (active) in assay [2] (setting [8]); 96.7% (active) in assay [2] (at 50.0 µM). Further, the growth inhibition in assay [3] (setting [7]) is 94% (active); in assay [3] (setting [8]), 96% (active); in assay [3] (at 50.0 µM) it was 96.7% (active); in assay [4] (setting [7]), 78% (active); in assay [4] (setting [8]) it was 47%; in assay [4] (at 50.0 µM) it was 80.3% (active). For the same molecule, the growth inhibition is 91% (active) in assay [5] (setting [7]); 89% (active) in assay [5] (setting [8]); 96.7% (active) in assay [5] (at 50.0 µM); 92% (active) in assay [6] (setting [7]); 93% (active) in assay [6] (setting [8]); 97.2% (active) in assay [6] (at 50.0 µM).

On to `CCCCCCCCCCCCCCCBr`, for which the growth inhibition was -27% in assay [1] (setting [7]); 4% in assay [1] (setting [8]); 10.7% in assay [1] (at 50.0 µM); -9% in assay [2] (setting [7]); 12% in assay [2] (setting [8]); 49.6% in assay [2] (at 50.0 µM). Further, the growth inhibition is -10% in assay [3] (setting [7]); 6% in assay [3] (setting [8]); -9.7% in assay [3] (at 50.0 µM); -5% in assay [4] (setting [7]); -5% in assay [4] (setting [8]); 85.5% (active) in assay [4] (at 50.0 µM). Besides, the growth inhibition in assay [5] (setting [7]) was 2%; in assay [5] (setting [8]), -2%; in assay [5] (at 50.0 µM) it was 80.7% (active); in assay [6] (setting [7]), 5%; in assay [6] (setting [8]), 18%; in assay [6] (at 50.0 µM) it was 92.8% (active).

For the molecule `O=C1O/C(=C(/Cl)c2c3ccccc3cc3ccccc23)c2ccccc21`, the growth inhibition in assay [1] (setting [7]) is -22%; in assay [1] (setting [8]), 95% (active); in assay [1] (at 50.0 µM), 81.1% (active); in assay [2] (setting [7]), -13%; in assay [2] (setting [8]) it was 92% (active); in assay [2] (at 50.0 µM), 80.2% (active). The growth inhibition in assay [3] (setting [7]) is -15%; in assay [3] (setting [8]), 96% (active); in assay [3] (at 50.0 µM) it was 82.3% (active); in assay [4] (setting [7]), -4%; in assay [4] (setting [8]), 94% (active); in assay [4] (at 50.0 µM) it was 68.7%. In addition, the growth inhibition in assay [5] (setting [7]) was -25%; in assay [5] (setting [8]) it was 95% (active); in assay [5] (at 50.0 µM) it was 84.5% (active); in assay [6] (setting [7]), 27%; in assay [6] (setting [8]), 95% (active); in assay [6] (at 50.0 µM), 82.2% (active).
